# Results published in PubChem BioAssay (Tox21).
# A number with no mark means an inactive call. Records with an inconclusive call do not appear. A call without a number means that no potency is given here. Calls of active or inactive are those of the source. Unless noted, the call rests on the fitted dose curve; in most records, active means well fitted curve in the direction sought with a large enough effect in the repeat runs; inconclusive means weak or mixed curves; inactive means no such curve, though single readings can be large; an effect the other way counts as inactive or inconclusive.
# Tests used:
# [1] = target: Thyrotropin-releasing hormone receptor (Homo sapiens) (UniProt P34981); assay: qHTS assay to identify small molecule agonists of the thyrotropin-releasing hormone receptor (TRHR) signaling pathway (AID 1346891; calls by dose curve; further: potency means the concentration at half of the fitted maximal effect; on activation: series mostly up to about 58 µM)
# In short: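 Screening of agonists relied on calcium signalling in HEK293 cells expressing human TRHR: dye loading 2 h at 37 °C preceded compound addition and a 3-min fluorescence time course.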
# [2] = Human pregnane X receptor (PXR) small molecule agonists, qHTS cell viability counter screen (AID 1346977); further: nearly all actives have a fitted effect of over 50% in size; further: potency means the concentration at half of the fitted maximal effect
# In short: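 Tox21 qHTS format; PXR-Luc HepG2, 2,000/well, charcoal-stripped FBS 5%. Cpd exposure 24hr. Read: CellTiter-Fluor fluorescence, multiplexed with luciferase.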
# [3] = Caspase-3/7 induction in HepG2 cells by small molecules, qHTS assay (AID 1346978); further: nearly all actives have a fitted effect of over 15% in size
# In short: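 Caspase-3/7 induction was measured by Caspase-Glo 3/7 luminescence (30 min, room temperature) after a 17 hr compound exposure of wild-type HepG2 cells seeded at 2,000 per well and pre-incubated 5 hr.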
# [4] = Caspase-3/7 induction in CHO-K1 cells by small molecules, qHTS cell viability counter screen (AID 1346979); further: nearly all actives have a fitted effect of over 35% in size; further: potency means the concentration at half of the fitted maximal effect
# In short: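 CellTiter-Fluor viability check, qHTS format: wild-type CHO-K1, 16hr compound treatment, 1hr reagent incubation, fluorescence read.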
# [5] = Caspase-3/7 induction in CHO-K1 cells by small molecules, qHTS assay (AID 1346980); further: nearly all actives have a fitted effect of over 15% in size
# In short: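 Luminescent Caspase-Glo 3/7 read (30min, room temperature) quantified apoptosis induction. Cells were wild-type CHO-K1, treated with compound for 17hr at 37 C and 5% CO2.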
# [6] = Caspase-3/7 induction in HepG2 cells by small molecules, qHTS cell viability counter screen (AID 1346981); further: nearly all actives have a fitted effect of over 30% in size; further: potency means the concentration at half of the fitted maximal effect; on activity change, negative = cytotoxicity: series mostly up to about 92 µM
# In short: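 Viability determined by CellTiter-Fluor fluorescence in HepG2 wells also used for the luminescent Caspase-Glo 3/7 read. Compounds were present for 16 hr at 37 C, 5% CO2 before reagent addition.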
# [7] = target: Nuclear receptor subfamily 1 group I member 2 (Homo sapiens) (UniProt O75469); assay: Human pregnane X receptor (PXR) small molecule agonists, qHTS assay (AID 1346982); further: nearly all actives have a fitted effect of over 35% in size; further: potency means the concentration at half of the fitted maximal effect
# In short: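 Compound-induced hPXR transactivation of a CYP3A4 luciferase reporter was scored in HepG2 PXR-Luc cells over 24 hr at 37 C, 5% CO2, by luminescence.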
# [8] = target: Nuclear receptor subfamily 1 group I member 2 (Rattus norvegicus) (UniProt Q9R1A7); assay: Rat pregnane X receptor (rPXR) activation by small molecules, qHTS assay (AID 1346983); conditions: rPXR luciferase reporter cells, One-Glo luminescence, 24 h; max activation: hits give high values; further: nearly all actives have a fitted effect of over 20% in size
# In short: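 Luminescent readout (One-Glo luciferase, 30 min room temperature) followed 24 hr compound treatment at 37 C of rPXR cells plated 2,000 per well and preincubated 5hr; qHTS format with compounds delivered in DMSO.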
# [9] = target: Nuclear receptor subfamily 1 group I member 2 (Homo sapiens) (UniProt O75469); assay: CYP3A4 induction through human pregnane X receptor (PXR) by small molecules, qHTS assay (AID 1346984); further: nearly all actives have a fitted effect of over 40% in size; further: potency means the concentration at half of the fitted maximal effect
# In short: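 Readings come from a luciferase reporter: DPX-2 cells, which are HepG2 cotransfected with PXR and a CYP3A4-promoter construct, were exposed to test compounds for 24 h at 37C before One-Glo detection.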
# [10] = target: Nuclear receptor subfamily 1 group I member 2 (Homo sapiens) (UniProt O75469); assay: Human pregnane X receptor (PXR) activation by small molecules, qHTS assay (AID 1346985); further: nearly all actives have a fitted effect of over 40% in size; further: potency means the concentration at half of the fitted maximal effect
# In short: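 DPX-2 cells (HepG2 co-transfected with a PXR response element and a CYP3A4-promoter luciferase construct) were seeded at 2,000 per well, rested 5 hr at 37C, then exposed to DMSO-dissolved compounds for 24 hr. Activation was read as luciferase luminescence.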
# Sequence of Nuclear receptor subfamily 1 group I member 2 (Homo sapiens) (O75469 whole entry, looked up): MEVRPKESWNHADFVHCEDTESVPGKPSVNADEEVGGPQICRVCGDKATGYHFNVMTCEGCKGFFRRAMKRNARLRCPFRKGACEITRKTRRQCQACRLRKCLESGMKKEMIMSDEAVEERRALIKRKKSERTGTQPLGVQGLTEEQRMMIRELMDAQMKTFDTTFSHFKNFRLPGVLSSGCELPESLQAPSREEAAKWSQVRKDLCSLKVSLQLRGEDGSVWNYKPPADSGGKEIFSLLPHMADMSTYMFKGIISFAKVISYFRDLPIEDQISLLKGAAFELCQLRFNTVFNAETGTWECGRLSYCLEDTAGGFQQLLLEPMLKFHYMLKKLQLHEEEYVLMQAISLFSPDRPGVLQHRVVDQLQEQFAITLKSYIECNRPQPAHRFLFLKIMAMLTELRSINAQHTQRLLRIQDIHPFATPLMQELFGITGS
# Sequence of Nuclear receptor subfamily 1 group I member 2 (Rattus norvegicus) (Q9R1A7 whole entry, looked up): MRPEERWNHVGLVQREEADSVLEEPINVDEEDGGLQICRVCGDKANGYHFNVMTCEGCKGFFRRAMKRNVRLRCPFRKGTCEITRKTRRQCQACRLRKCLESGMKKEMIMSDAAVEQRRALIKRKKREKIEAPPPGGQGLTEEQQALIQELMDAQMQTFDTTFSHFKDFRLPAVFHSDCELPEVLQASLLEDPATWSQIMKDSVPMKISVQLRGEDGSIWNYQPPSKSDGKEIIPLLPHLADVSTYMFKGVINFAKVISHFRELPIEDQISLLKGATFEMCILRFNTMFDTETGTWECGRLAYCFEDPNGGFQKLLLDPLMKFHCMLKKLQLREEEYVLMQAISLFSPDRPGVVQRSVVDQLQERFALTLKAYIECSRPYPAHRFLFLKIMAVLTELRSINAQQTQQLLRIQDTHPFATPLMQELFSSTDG
# Sequence of Thyrotropin-releasing hormone receptor (Homo sapiens) (P34981 whole entry, looked up): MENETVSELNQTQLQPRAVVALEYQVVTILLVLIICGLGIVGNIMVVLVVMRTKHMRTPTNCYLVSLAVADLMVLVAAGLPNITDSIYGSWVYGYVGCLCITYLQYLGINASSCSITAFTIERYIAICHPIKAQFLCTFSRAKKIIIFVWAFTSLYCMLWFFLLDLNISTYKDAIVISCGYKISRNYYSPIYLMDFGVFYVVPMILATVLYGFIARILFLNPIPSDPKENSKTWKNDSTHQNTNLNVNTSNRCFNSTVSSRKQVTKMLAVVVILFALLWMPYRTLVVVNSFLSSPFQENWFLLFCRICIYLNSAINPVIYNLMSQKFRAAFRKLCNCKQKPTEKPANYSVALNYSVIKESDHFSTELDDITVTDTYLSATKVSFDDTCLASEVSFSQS
compound,measurement,setting,value
CCOP(=S)(OCC)SCSCC,Potency,[1],inactive
same,Potency,[2],inactive
same,Potency,[3],inactive
same,Potency,[4],inactive
same,Potency,[5],inactive
same,Potency,[6],inactive
same,Potency,[7],inactive
COC(=O)C(Br)CBr (configuration not stated),Potency,[1],inactive
same,Potency,[2],inactive
same,Potency,[3],inactive
same,Potency,[4],inactive
same,Potency,[5],inactive
same,Potency,[6],inactive
same,Potency,[7],inactive
O=S1(=O)OC(c2cc(Br)c(O)c(Br)c2)(c2cc(Br)c(O)c(Br)c2)c2ccccc21,Potency,[1],inactive
same,Potency,[2],12.5 µM (active)
same,Potency,[3],inactive
same,Potency,[4],25 µM (active)
same,Potency,[5],inactive
same,Potency,[6],25 µM (active)
same,Potency,[7],inactive
c1ccoc1,Potency,[1],inactive
same,Potency,[2],inactive
same,Potency,[3],inactive
same,Potency,[4],inactive
same,Potency,[5],inactive
same,Potency,[6],inactive
same,Potency,[7],inactive
C=C(C#N)CCC#N,Potency,[1],inactive
same,Potency,[2],inactive
same,Potency,[3],inactive
same,Potency,[4],inactive
same,Potency,[5],inactive
same,Potency,[6],inactive
same,Potency,[7],inactive
N#C/C(N)=C(/N)C#N,Potency,[1],inactive
same,Potency,[2],inactive
same,Potency,[3],inactive
same,Potency,[4],inactive
same,Potency,[5],inactive
same,Potency,[6],inactive
same,Potency,[7],inactive
ClCc1cccc(Cl)c1,Potency,[1],inactive
same,Potency,[2],inactive
same,Potency,[3],inactive
same,Potency,[4],inactive
same,Potency,[5],inactive
same,Potency,[6],inactive
same,Potency,[7],inactive
Cc1ccc2ccccc2c1,Potency,[1],inactive
same,Potency,[2],inactive
same,Potency,[3],inactive
same,Potency,[4],inactive
same,Potency,[5],inactive
same,Potency,[6],inactive
same,Potency,[7],inactive
NNC(=O)c1cccnc1,Potency,[1],inactive
same,Potency,[2],inactive
same,Potency,[3],inactive
same,Potency,[4],inactive
same,Potency,[5],inactive
same,Potency,[6],inactive
same,Potency,[7],27.4 µM (active)
O=C(NC(=O)c1c(F)cccc1F)Nc1ccc(OC(F)(F)C(F)OC(F)(F)F)c(Cl)c1 (configuration not stated),Potency,[1],inactive
same,Potency,[2],inactive
same,Potency,[3],inactive
same,Potency,[4],inactive
same,Potency,[5],inactive
same,Potency,[6],inactive
same,Potency,[7],inactive
C[C@H]1CNCCc2ccc(Cl)cc21,Potency,[1],inactive
same,Potency,[2],inactive
same,Potency,[3],inactive
same,Potency,[4],inactive
same,Potency,[5],inactive
same,Potency,[6],inactive
same,Potency,[7],inactive
C=CC(=O)OC,Potency,[1],inactive
same,Potency,[2],inactive
same,Potency,[3],inactive
same,Potency,[4],inactive
same,Potency,[6],inactive
CN1C[C@H](CNC(=O)OCc2ccccc2)C[C@@H]2c3cccc4c3c(cn4C)C[C@H]21,Potency,[1],inactive
same,Potency,[2],26.6 µM (active)
same,Potency,[3],inactive
same,Potency,[5],inactive
same,Potency,[6],inactive
O=C1NCN(c2ccccc2)C12CCN(CCCOc1ccc(F)cc1)CC2,Potency,[1],6.01 µM (active)
same,Potency,[2],6.68 µM (active)
same,Potency,[3],inactive
same,Potency,[4],26.6 µM (active)
same,Potency,[5],inactive
same,Potency,[6],7.5 µM (active)
same,max activation,[8],-0.12%
same,Potency,[9],inactive
same,Potency,[10],inactive
c1cc2ccc3cccc4ccc(c1)c2c34,Potency,[1],inactive
same,Potency,[2],inactive
same,Potency,[3],inactive
same,Potency,[5],inactive
same,Potency,[7],25.5 µM (active)
Cn1sc(Cl)cc1=O,Potency,[1],inactive
same,Potency,[2],inactive
same,Potency,[3],inactive
same,Potency,[4],inactive
same,Potency,[6],inactive
same,max activation,[8],-5.85%
same,Potency,[9],inactive
same,Potency,[10],inactive
Cl/C=C\C[N+]12CN3CN(CN(C3)C1)C2,Potency,[1],inactive
same,Potency,[2],inactive
same,Potency,[3],inactive
same,Potency,[4],inactive
same,Potency,[6],inactive
ClP(Cl)(Cl)(Cl)Cl,Potency,[1],inactive
same,Potency,[2],inactive
same,Potency,[3],inactive
same,Potency,[6],inactive
CCOc1nc(F)cc2nc(S(=O)(=O)Nc3c(Cl)cccc3Cl)nn12,Potency,[1],inactive
same,Potency,[2],inactive
same,Potency,[3],inactive
same,Potency,[4],inactive
same,Potency,[5],inactive
same,Potency,[7],inactive
S=C=NCc1ccccc1,Potency,[1],inactive
same,Potency,[2],inactive
same,Potency,[3],inactive
same,Potency,[4],inactive
same,Potency,[5],inactive
same,Potency,[7],61.8 µM (active)
O=C(C(Cl)(Cl)Cl)C(Cl)(Cl)Cl,Potency,[1],inactive
same,Potency,[2],inactive
same,Potency,[3],inactive
same,Potency,[5],inactive
same,Potency,[6],inactive
same,Potency,[7],inactive
O=[N+]([O-])C(Br)(CO)CO,Potency,[1],inactive
same,Potency,[2],inactive
same,Potency,[3],inactive
same,Potency,[4],61.1 µM (active)
same,Potency,[5],inactive
same,Potency,[6],inactive
same,Potency,[7],inactive
same,max activation,[8],-5.03%
same,Potency,[9],inactive
same,Potency,[10],inactive
CCOC(=O)COc1cc(-c2nn(C)c(OC(F)F)c2Cl)c(F)cc1Cl,Potency,[1],inactive
same,Potency,[2],inactive
same,Potency,[3],inactive
same,Potency,[4],inactive
same,Potency,[6],inactive
CCC(COC(=O)c1cc(OC)c(OC)c(OC)c1)(c1ccccc1)N(C)C (configuration not stated),Potency,[1],inactive
same,Potency,[2],inactive
same,Potency,[3],inactive
same,Potency,[5],inactive
same,Potency,[6],inactive
same,Potency,[7],29.8 µM (active)
same,max activation,[8],-1.12%
same,Potency,[9],15.8 µM (active)
same,Potency,[10],25.1 µM (active)
CC(=O)NC1CCSC1=O (configuration not stated),Potency,[1],inactive
same,Potency,[2],inactive
same,Potency,[3],inactive
same,Potency,[4],inactive
same,Potency,[5],inactive
same,Potency,[6],inactive
same,Potency,[7],inactive
same,max activation,[8],10.8%
same,Potency,[9],inactive
same,Potency,[10],inactive
CO[C@@H]1[C@H](OC(=O)NC(=O)CCl)CC[C@]2(CO2)[C@H]1[C@@]1(C)O[C@@H]1CC=C(C)C,activation,[1],-0.27% [at 11.8 µM]
same,"activity change, negative = cytotoxicity",[2],1.62% [at 19 µM]
same,caspase activation,[3],1.54% [at 19 µM]
same,caspase-3/7 activation,[5],1.61% [at 19 µM]
same,"activity change, negative = cytotoxicity",[6],-0.84% [at 19 µM]
same,Potency,[7],10.6 µM (active)
CC(C)(C)C(O)C(Oc1ccc(Cl)cc1)n1cncn1 (configuration not stated),Potency,[1],inactive
same,Potency,[2],inactive
same,Potency,[3],inactive
same,Potency,[4],inactive
same,Potency,[6],inactive
same,Potency,[7],4.33 µM (active)
C=CC(=O)OCC(C)O (configuration not stated),Potency,[1],inactive
same,Potency,[2],inactive
same,Potency,[3],inactive
same,Potency,[5],inactive
same,Potency,[6],inactive
CO/C=C(/C(=O)OC)c1ccccc1COc1cccc(C(F)(F)F)n1,Potency,[1],inactive
same,Potency,[2],1.93 µM (active)
same,Potency,[3],inactive
same,Potency,[4],0.385 µM (active)
same,Potency,[7],34.3 µM (active)
